From PubChem BioAssay (NCATS)
Several values for one entry are separate records, joined by “and”; a condition that tells them apart may be missing. Equal values may be shown once. Records with an inconclusive call do not appear. Values without a mark were called inactive. The call rests on the fitted dose curve; in most records, active means well fitted inhibition curve with a large enough effect; inconclusive means small, poorly fitted or top-dose-only effect; inactive means flat fitted curve, though single readings scatter.

tested on: KB-3-1; test: Cytotoxic Profiling of Annotated Libraries Using Quantitative High-Throughput Screening (AID 1296008); details: Five cell lines viability, CellTiter-Glo ATP luminescence, 48-72 h; max response: active compounds read low; further: nearly all actives have a fitted effect of over 60% in size
Summary of the method: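 Cells exposed to compounds for 48 or 72 hr at 37 degrees Celsius. Viability read as ATP-coupled luminescence with CellTiter-Glo after 10 min at room temperature.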
On the % scale 0 is the no-effect control and ±100 the full control effect.

Row | SMILES | max response
1 | Nc1nc2c(c(=O)[nH]1)N(C=O)C(CNc1ccc(C(=O)N[C@@H](CCC(=O)O)C(=O)O)cc1)CN2 (stereo partly specified) | 0.559%
2 | CC(=O)Nc1c(I)c(C(=O)O)c(I)c(N(C)C(C)=O)c1I | 3.77%
3 | CC(=O)Oc1cccc(C(=O)O)c1OC(C)=O | -11.2%
4 | CC(=O)N[C@@H]([C@@H](O)[C@H](O)[C@H](O)CO)[C@@H](O)CC(=O)C(=O)O | 10.5%
5 | CC(C)(C)CC(C)(C)c1ccc(OCCO)cc1 | -16.2%
6 | CCCCCCCCCCCCCCCCCC(=O)OC[C@@H](O)[C@H]1OC[C@H](O)[C@H]1O | -10%
7 | CNC(=O)c1c(I)c(C(=O)NCC(=O)Nc2c(I)c(C(=O)O)c(I)c(C(=O)NCCO)c2I)c(I)c(N(C)C(C)=O)c1I | 10%
8 | CCOC(=O)c1cc(-c2ccccc2)nc2ccc(C)cc12 | 3.5%
9 | CNC(C)CCC=C(C)C (stereo unspecified) | -7.11%
10 | C[C@H](CCC(=O)O)[C@H]1CC[C@H]2[C@@H]3CC[C@@H]4C[C@H](O)CC[C@]4(C)[C@H]3C[C@H](O)[C@]12C | -0.187%
11 | CCCCCc1ccc(C)cc1O | -0.225%
12 | CC(C)(C)NC[C@H](O)COc1ccccc1C1CCCC1 | 1.39%
13 | CO[C@@]1(NC(=O)C2SC(=C(C(N)=O)C(=O)O)S2)C(=O)N2C(C(=O)O)=C(CSc3nnnn3C)CS[C@@H]21 (stereo partly specified) | 1.97%
14 | CCN(CC)CCCC(C)Nc1cc(/C=C/c2ccccc2Cl)nc2cc(Cl)ccc12 (stereo unspecified) | 0.54%
15 | O=[N+]([O-])c1c(Cl)cccc1-c1c[nH]cc1Cl | 2.84%
16 | CO/N=C(/C(=O)N[C@@H]1C(=O)N2C(C(=O)O)=C(COC(N)=O)CS[C@H]12)c1ccco1 | -4.54% and -18.4%

Row | SMILES | max response
17 | CCCCCCCCCCCCCCCCCCCCCC(=O)Nc1ccn([C@@H]2O[C@H](CO)[C@@H](O)[C@@H]2O)c(=O)n1 | 3.81%
18 | CC(=O)Nc1ccc(OC(C)=O)cc1 | 6.1%
19 | CC1=C[C@H](O)CC(C)(C)[C@H]1/C=C/C(C)=C/C=C/C(C)=C/C=C/C=C(C)/C=C/C=C(C)/C=C/C1=C(C)C[C@@H](O)CC1(C)C | -11%
20 | CC[C@H]1OC(=O)C[C@@H](O)[C@H](C)[C@@H](O[C@@H]2O[C@H](C)[C@@H](O[C@H]3C[C@@](C)(O)[C@@H](O)[C@H](C)O3)[C@H](N(C)C)[C@H]2O)[C@@H](CC=O)C[C@@H](C)C(=O)/C=C/C(C)=C/[C@@H]1CO[C@@H]1O[C@H](C)[C@@H](O)[C@@H](OC)[C@H]1OC | 31.7% and -4.31%
21 | CC1(O)CCC(C(C)(C)O)CC1 (stereo unspecified) | -9.81%
22 | CC1(C)S[C@@H]2[C@H](NC(=O)C3(N)CCCCC3)C(=O)N2[C@H]1C(=O)O | -2.76%
23 | CCCCCCCCCCCCCCCCCCOCC(COP(=O)([O-])OCC[N+](C)(C)C)OC (stereo unspecified) | 0.811%
24 | CC[C@@H](C)[C@H](N)C(=O)O | -7.63%
25 | N=C(N)n1cccn1 | 3.42%
26 | NC(=O)c1ccc[n+]([C@@H]2O[C@H](COP(=O)([O-])OP(=O)(O)OC[C@H]3O[C@@H](n4cnc5c(N)ncnc54)[C@H](O)[C@@H]3O)[C@@H](O)[C@H]2O)c1 | -2.72%
27 | Cc1cccc(C)c1NC(=O)NC1=CCCN1C | -2.58%
28 | CC/C=C\C/C=C\C/C=C\CCCCCCCC(=O)O | -1.86%
29 | CCCc1nc(C(C)(C)O)c(C(=O)OCc2oc(=O)oc2C)n1Cc1ccc(-c2ccccc2-c2nn[nH]n2)cc1 | -0.562%
30 | OC[C@H]1OC([S-])[C@H](O)[C@@H](O)[C@@H]1O.[Au+] (stereo partly specified) | 5.78%
31 | CN[C@H](CC(C)C)C(=O)N[C@H]1C(=O)N[C@@H](CC(N)=O)C(=O)N[C@H]2C(=O)N[C@H]3C(=O)N[C@H](C(=O)N[C@@H](C(=O)O)c4cc(O)cc(O)c4-c4cc3ccc4O)[C@H](O)c3ccc(c(Cl)c3)Oc3cc2cc(c3O[C@@H]2O[C@H](CO)[C@@H](O)[C@H](O)[C@H]2O[C@H]2C[C@](C)(N)C(O)[C@H](C)O2)Oc2ccc(cc2Cl)[C@H]1O (stereo partly specified) | 9.66% and -29.2%
